Assay results published in ChEMBL document CHEMBL5606460, “ASAP - DENV-2 NS2B-NS3 protease fluorescence single point” (2024).
Out of some 2,000 compounds screened, about 110 (5.5%) showed an effect of 50% or more. Many of the other results were omitted from the sample, so strong results are more common in it than they were.

Target: Genome polyprotein (dengue virus type 2) (UniProt P29990)
[1] = Thailand/16681/1984, Concentration 25.0 uM, Number of replicates 1.0

CN(C)Cc1cc(C(=O)Nc2cc(Cl)cc(C(=O)NC(C)(C)CO)c2)ccn1
inhibition (Thailand/16681/1984, Concentration 49.5 uM, Number of replicates 2.0, Standard deviation 0.8373879793632091 %): -0.805%
inhibition (Thailand/16681/1984, Concentration 99.01 uM, Number of replicates 2.0, Standard deviation 1.3878191722501325 %): -0.768%
inhibition (Thailand/16681/1984, Concentration 198.0 uM, Number of replicates 2.0, Standard deviation 1.150645337077672 %): -0.077%

O=Cc1ccc(N2CCC(C(=O)N3CCN(CCc4ccccc4)CC3)CC2)cc1
inhibition [1]: 33%

CC(=O)N1CCC(N(C)C(=O)C2CCN(c3ccc(C=O)cc3)CC2)CC1
inhibition [1]: 10.9%

O=C(/C=C/c1ccccc1)C(=O)N1CCN(CCc2ccccc2)CC1
inhibition (Thailand/16681/1984, Concentration 49.5 uM, Number of replicates 2.0, Standard deviation 1.1058163895680901 %): -0.075%
inhibition (Thailand/16681/1984, Concentration 99.01 uM, Number of replicates 2.0, Standard deviation 1.051850300329286 %): 3.22%
inhibition (Thailand/16681/1984, Concentration 198.0 uM, Number of replicates 2.0, Standard deviation 0.9821847629012651 %): 9.52%

CN(C)c1ccc(/C=C/C(=O)C(=O)N2CCOCC2)cc1
inhibition (Thailand/16681/1984, Concentration 49.5 uM, Number of replicates 2.0, Standard deviation 1.4993650320557768 %): 37.9%
inhibition (Thailand/16681/1984, Concentration 99.01 uM, Number of replicates 2.0, Standard deviation 1.3662996762867583 %): 59.5%
inhibition (Thailand/16681/1984, Concentration 198.0 uM, Number of replicates 2.0, Standard deviation 0.7538742729933879 %): 78.8%

NCc1ccc(/C=C/C(=O)C(=O)N2CCOCC2)cc1
inhibition (Thailand/16681/1984, Concentration 49.5 uM, Number of replicates 2.0, Standard deviation 0.4887874545992688 %): 28.7%
inhibition (Thailand/16681/1984, Concentration 99.01 uM, Number of replicates 2.0, Standard deviation 0.17235835687354284 %): 48.5%
inhibition (Thailand/16681/1984, Concentration 198.0 uM, Number of replicates 2.0, Standard deviation 0.3206181572929207 %): 70.2%

CN(Cc1ccc(N2CCOCC2)cc1)C(=O)C1CCN(c2ccc(C=O)cc2)CC1
inhibition [1]: 13.2%

O=C(/C=C/c1ccc(N2CCNCC2)cc1)C(=O)N1CCOCC1
inhibition (Thailand/16681/1984, Concentration 49.5 uM, Number of replicates 2.0, Standard deviation 1.4144964098734516 %): 1.52%
inhibition (Thailand/16681/1984, Concentration 99.01 uM, Number of replicates 2.0, Standard deviation 0.4568300281843685 %): 5.18%
inhibition (Thailand/16681/1984, Concentration 198.0 uM, Number of replicates 2.0, Standard deviation 1.1436463049734074 %): 13.3%

O=Cc1ccc(N2CCC(C(=O)N3CCOCC3)CC2)cc1
inhibition [1]: 13.3%

Nc1ccc(/C=C/C(=O)C(=O)N2CCN(CCc3ccccc3)CC2)cc1
inhibition (Thailand/16681/1984, Concentration 49.5 uM, Number of replicates 2.0, Standard deviation 0.14046836541625998 %): 23.4%
inhibition (Thailand/16681/1984, Concentration 99.01 uM, Number of replicates 2.0, Standard deviation 0.26272659487750905 %): 40.1%
inhibition (Thailand/16681/1984, Concentration 198.0 uM, Number of replicates 2.0, Standard deviation 0.8058693227147314 %): 60.1%

CNC(=O)c1cc(Cl)ccc1NS(=O)(=O)c1[nH]ncc1C(=O)OC
inhibition (Thailand/16681/1984, Concentration 49.5 uM, Number of replicates 2.0, Standard deviation 1.242021000664882 %): -1.06%
inhibition (Thailand/16681/1984, Concentration 99.01 uM, Number of replicates 2.0, Standard deviation 0.08117786480507469 %): 0.923%
inhibition (Thailand/16681/1984, Concentration 198.0 uM, Number of replicates 2.0, Standard deviation 0.003820190349027435 %): 2.41%

COc1cc(Cl)c(C)cc1NC(=O)C1CCN(c2ccc(C=O)cc2)CC1
inhibition [1]: 13.9%

CC(C)(CNC(=O)C1CCN(c2ccc(C=O)cc2)CC1)c1cccc(Cl)c1
inhibition [1]: 10.4%

N[C@H]1C[C@H](CNC(=O)[C@@H](NC(=O)OCc2ccccc2)c2ccc(OCc3ccccc3)cc2)C1
inhibition (Thailand/16681/1984, Concentration 49.5 uM, Number of replicates 2.0, Standard deviation 4.035148717327061 %): -7.81%
inhibition (Thailand/16681/1984, Concentration 99.01 uM, Number of replicates 2.0, Standard deviation 3.6381547385610027 %): -5.23%
inhibition (Thailand/16681/1984, Concentration 198.0 uM, Number of replicates 2.0, Standard deviation 2.7035240962471856 %): 9.08%

O=Cc1ccc(N2CCC(C(=O)NC3C4CC5CC(C4)CC3C5)CC2)cc1 (stereo unspecified)
inhibition [1]: 6.37%

CN(Cc1cccc2ccccc12)C(=O)C1CCN(c2ccc(C=O)cc2)CC1
inhibition [1]: 11.3%

Cc1c(C2CCNCC2)cnn1Cc1nnc(-c2ccccc2)o1
inhibition (Thailand/16681/1984, Concentration 49.5 uM, Number of replicates 2.0, Standard deviation 2.3622904402078886 %): -2.18%
inhibition (Thailand/16681/1984, Concentration 99.01 uM, Number of replicates 2.0, Standard deviation 1.8884466143634908 %): -1.86%
inhibition (Thailand/16681/1984, Concentration 198.0 uM, Number of replicates 2.0, Standard deviation 1.0159128732525171 %): -0.491%

Cc1cccc(NC(=O)CNC(=O)C2CCN(c3ccc(C=O)cc3)CC2)c1C
inhibition [1]: 13%

Cc1cc(Cl)c2cccc(NC(=O)CCN)c2n1
inhibition (Thailand/16681/1984, Concentration 49.95 uM, Number of replicates 2.0, Standard deviation 0.0008200090846279543 %): 99.2%
inhibition (Thailand/16681/1984, Concentration 99.9 uM, Number of replicates 2.0, Standard deviation 0.04112992935002318 %): 98.9%

Cc1cc(Cl)c2cccc(NC(=O)[C@@H]3CCCC[C@H]3N)c2n1
inhibition (Thailand/16681/1984, Concentration 99.9 uM, Number of replicates 2.0, Standard deviation 1.2808103574664134 %): -9.95%

Cc1cc(CO)c2cccc(NC(=O)Cc3cccc(CN)c3)c2n1
inhibition (Thailand/16681/1984, Concentration 49.95 uM, Number of replicates 2.0, Standard deviation 1.2018993187616485 %): 15.4%
inhibition (Thailand/16681/1984, Concentration 99.9 uM, Number of replicates 2.0, Standard deviation 0.39117400474888586 %): 23.6%
